About 83,000 compounds went through this panel and 20% of them were active in at least one assay; those are over-represented in the sample as a whole.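 Compound tested at a single concentration for 48 hours in 96-well plates; a percent growth value below 10 was scored as active.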 A number with no mark means an inactive call. The source made the active and inactive calls.
Tested on: MDA-MB-468 breast
Test: NCI-60 one-dose screen, 48 h (100 = growth as untreated, 0 = no growth, -100 = all killed)
Details: 10 µM unless noted

Going from `Cc1cccc(C)c1NCc1nnc(-c2ccco2)o1` to `Cc1cccc2c(=O)c3c(sc12)c(NCCCNCCO)nc1ccccc13`, the growth falls from 100% to 16.3%.

Going from `Cc1ccc(Nc2ccc(Nc3ccc(C)cc3S(=O)(=O)O)c3c2C(=O)c2ccccc2C3=O)c(S(=O)(=O)O)c1` to `CCN(Cc1cccc(S(=O)(=O)[O-])c1)c1ccc(C(=C2C=CC(=[N+](CC)Cc3cccc(S(=O)(=O)O)c3)C=C2)c2ccccc2S(=O)(=O)O)cc1`, the growth falls from 104% to 92.9%.

Going from `CC/C=C\C[C@H]1C/C=C2/C(=O)C=C[C@H]2C/C=C\CCCC(=O)O1` to `Oc1cccc(CNC2CCCCC2)c1`, the growth rises from 31.7% to 113%.

Compared with `CCN(CC)CCCC(C)Nc1cnc(C(=O)Nc2cccc3ccc(OC)nc23)cn1` (centres undefined), `CCN(CC)CCOc1nc2ccccc2c2c1-c1ccc(OC)cc1C2=O` is lower in growth: 79.1% for the first, 14.3% for the second.

Going from `C/C(=C(/c1ccc(Cl)cc1)c1ccc(OCCN)cc1)c1ccc(C)cc1` to `N=c1sc(Cc2ccc(Cl)cc2)cn1CC(=O)c1ccc(F)cc1`, the growth falls from 108% to 84.7%.

Going from `COc1cc(/C=C(/C)C[N+](=O)[O-])ccc1O` to `COc1cc(/C=C/C(=O)/C=C/c2cc3ccc(Cl)cc3[nH]c2=O)ccc1O`, the growth rises from 57.9% to 98.4%.

Compared with `Cc1ccc(-c2nc(N3CCN(CC(=O)Nc4ccc(Cl)c(C(F)(F)F)c4)CC3)c3ccccc3n2)cc1`, `Cc1[nH]c2ccc(F)cc2c1CCNC(=O)C1CCN(C(=O)c2ccc(-c3ccccc3)cc2)CC1` is lower in growth: 93.9% for the first, 48.5% for the second.

Compared with `COC(=O)c1cc(-c2cccs2)c(C#N)c(N)c1C#N`, `Cc1nn(-c2cc(=O)[nH]c3ccccc23)c(N)c1C#N` is higher in growth: 80.8% for the first, 110% for the second.

Compared with `CCOC(=O)c1c[nH][nH]c1=O`, `CCn1nc(-c2ccc(C(=O)OC)cc2)nc2c(=O)n(C)c(=O)nc1-2` is lower in growth: 93.8% for the first, 82% for the second.

Compared with `O=c1c2cc(F)ccc2sc2c(NCCN3CCOCC3)nc3ccccc3c12`, `O=C1Nc2ccccc2/C1=C\c1nc(C2CCN(S(=O)(=O)c3ccc(F)cc3)CC2)n2ccccc12` is lower in growth: 71.3% for the first, 70.6% for the second.

First: COc1ccc(SC2c3ccc(O)cc3Oc3nc(N)c(C#N)c(N)c32)cc1 (centres undefined)
Second: COc1cc(-c2cc(=O)oc3cc(O)ccc23)c(OC)c2c1OCO2
The growth of the first is higher: 89.6% for the first, 67.7% for the second.

Going from `O=C(CSc1nnc(-c2ccc(NC(=O)c3cccnc3)cc2)o1)Nc1cccc(Br)c1` to `COc1ccc(-c2nnc(SCC(=O)Nc3ccc(C(=O)/C=C/c4ccccc4)cc3)n2-c2ccccc2)cc1OC`, the growth falls from 97.3% to 94.8%.

Compared with `COC(=O)[C@]12CC[C@@H](C)[C@H](C)[C@@H]1C1=CC[C@@H]3[C@@]4(C)C(C=O)=C[C@@](C)(COC(C)=O)[C@@H]4C(=O)C[C@@]3(C)[C@]1(C)CC2`, `COc1ccc(/C(C)=N/NS(=O)(=O)c2ccc(C)cc2)cc1OC` is higher in growth: 33.6% for the first, 104% for the second.

Going from `CCCCCCCCCCCCCC(=O)C(C)N` (centres undefined) to `CCCCCC(C)(O)C(C(=O)O)c1ccccc1` (centres undefined), the growth rises from 33.3% to 108%.

Going from `O=c1[nH]c(CCl)nc2c1cnn2-c1ccccc1` to `O=C1c2c(c3c4ccc(Br)cc4oc3c3[nH]c4ccccc4c23)C(=O)N1O`, the growth falls from 96.6% to 45.3%.

Going from `CCOC(=O)C1=C(C)N=C2Sc3cc(OC(F)(F)F)ccc3N2[C@H]1c1ccccn1` to `COc1cc(/C=C/C(=O)C(=Cc2ccc(F)c(F)c2)C(=O)/C=C/c2ccc(O)c(OC)c2)ccc1O`, the growth falls from 29.1% to 25.6%.

In the case of `NC1CCC(Nc2nc(NCc3cc(Cl)ccc3O)c3ncn(C4CCCC4)c3n2)CC1` (centres undefined), the growth was -51% (active).
`O=C1C(=O)c2ccccc2C(O)=C1CCCc1ccc(C2CCCCCC2)cc1` was tested, and the growth was 5.94% (active).
For `O=C(C1=Cc2cc3ccccc3n2Cc2cnnn21)c1ccccc1`, the growth was 5.98% (active).
For `CC(/C=C/C=C(\C)[C@H](O)[C@H](C)C(=O)O[C@H]1C[C@H](C)C=C2C=C[C@@]3(C)O[C@@H](O)CC(=O)[C@]3(C)[C@H]21)=C\C=C\C(=O)O`, the growth was -21.9% (active).
For `Nc1ncc(-c2ccc3ncnc(N4CCc5cc(F)c(Cl)cc54)c3c2)cc1C(F)(F)F`, the growth was -26.1% (active).
For `O=C1c2cccnc2C(=O)c2c1c(C(=O)OCCCN1CCOCC1)c1ccccn21`, the growth was 4.71% (active).
`C=CC(=O)Nc1cccc(Oc2nc(Nc3ccc(N4CCN(C)CC4)cc3)nc3ccsc23)c1` was tested, and the growth was -69.1% (active).
